A selection: hits, their analogues and other compounds. The true share with any hit is near 19%.
Gal4-VP16 FLuc: counter-screen for ROR gamma inhibitors: Gal4-VP16 reporter; Drosophila S2 Gal4-VP16 UAS-luciferase, luminescence, 20 h; Potency, µM (highest dose often 53.6 µM), usual class: inhibitors; 310,000 tested, 3.5% active;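 further: Gal4-VP16 expression switched on by copper sulfate through the metallothionein promoter; nearly all actives have a fitted effect of over 50% in size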
TDP1 cell noCPT: qHTS for Inhibitors of human tyrosyl-DNA phosphodiesterase 1 (TDP1): qHTS in cells in absence of CPT | DT40 Tdp1-/- hTDP1 cells, no CPT, ATP luminescence, 48 h | Potency, µM (titrated, usually from 46.2 µM), usual class: inhibitors | 420,000 tested, 15% active; further: nearly all actives have a fitted effect of over 55% in size
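Readout: luminescence from CellTiter-Glo after 30 min in the dark at RT. Cells: DT40 Tdp1-/- with stable hTDP1, 400/well. Exposure: compounds alone, ≥48 hr, 37 °C.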
TDP1 block: inhibitors of human tyrosyl-DNA phosphodiesterase TDP1; Q9NUW8; recombinant TDP1, AlphaScreen DNA substrate cleavage; Potency, µM (series often up to 130 µM), most hits filed as inhibitors; 350,000 tested, 0.28% active; AID 485290; further: nearly all actives have a fitted effect of over 40% in size
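Enzyme-compound mixtures sat 15 min at room temperature, followed by a 5 min reaction with 15 nM final substrate and 10 min with AlphaScreen beads. Recombinant human Tdp1 was used at 1 nM final.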
DT40 TDP1 CPT: growth inhibition of DT40 Tdp1-/-;hTDP1 cells with camptothecin (screen for TDP1 inhibitors); Potency, µM (top dose mostly 46.2 µM), actives largely listed as inhibitors; AID 686979; chicken DT40 Tdp1-/-;hTDP1 cells + 20 nM CPT, ATP luminescence, 48 h; 420,000 tested, 12% active; further: nearly all actives have a fitted effect of over 55% in size
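Cell growth measured by CellTiter-Glo luminescence after a minimum 48 h, 37 C compound exposure with 20 nM CPT in Tdp1-knockout DT40 cells stably expressing hTDP1, seeded 400/well; qHTS titration format.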
RORg inh: blocks mouse ROR gamma transcriptional activity. Drosophila S2 Gal4-RORgamma UAS-luciferase reporter, 20 h. Potency, µM (highest dose often 53.6 µM), actives largely listed as inhibitors. AID 2551. P51450. 310,000 tested, 5.4% active; further: nearly all actives have a fitted effect of over 60% in size
Target sequence (P51450 whole entry, looked up, the tested form may be a part): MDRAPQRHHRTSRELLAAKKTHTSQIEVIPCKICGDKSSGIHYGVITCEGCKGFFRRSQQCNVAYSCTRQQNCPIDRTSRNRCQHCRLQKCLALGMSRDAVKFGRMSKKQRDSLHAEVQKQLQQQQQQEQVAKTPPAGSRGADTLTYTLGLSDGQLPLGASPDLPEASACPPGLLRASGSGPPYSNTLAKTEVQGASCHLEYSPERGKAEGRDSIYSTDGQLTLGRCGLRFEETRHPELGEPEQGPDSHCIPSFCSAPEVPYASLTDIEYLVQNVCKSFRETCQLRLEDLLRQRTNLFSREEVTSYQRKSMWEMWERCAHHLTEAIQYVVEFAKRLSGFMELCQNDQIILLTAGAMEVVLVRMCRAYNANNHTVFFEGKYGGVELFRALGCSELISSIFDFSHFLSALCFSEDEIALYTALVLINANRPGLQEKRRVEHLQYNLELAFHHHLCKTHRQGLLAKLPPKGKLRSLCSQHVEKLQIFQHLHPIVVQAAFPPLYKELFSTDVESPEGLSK
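In this cell-based reporter format, copper sulfate (700 uM final) drives Gal4–ROR gamma fusion expression from a metallothionein promoter in Drosophila Schneider cells; compounds preincubated 1 hr, reporter read after 20 hr at ambient temperature.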
Numbers stand for hits; 0 = inactive; ? = inconclusive; - = not tested or not shown; [ ] = remark or other dose. The call rests on the fitted dose curve; in most records, active means well fitted curve in the direction sought with a large enough effect; inconclusive means small, poorly fitted or top-dose-only effect, or another doubt; inactive means no such curve, though single readings can be large; an effect the other way counts as inactive or inconclusive.

SMILES	Gal4-VP16 FLuc	TDP1 cell noCPT	TDP1 block	DT40 TDP1 CPT	RORg inh
CCn1c(/C=C/c2c[nH]c3ccccc23)nc2ccccc2c1=O	?	3.3µM	0	?	0
Cc1onc(-c2ccccc2Cl)c1C(=O)NC(=S)Nc1ccc(C(C)C)cc1	?	?	0	0	1.8µM
CC(C)(C)N=Cc1c(O)ccc2oc3c(c12)CCCC3	0	0	-	0	0
CN1C(=O)c2ccccc2Sc2ccc(NC(=O)NC3CC3)cc21	0	?	0	?	0
COc1ccccc1C(=O)Nc1ccccc1N1CCN(C(=O)c2ccc(Cl)cc2)CC1	0	16µM	0	15µM	0
CCc1c(C(=O)NCCc2ccc(OC)c(OC)c2)[nH]c(C)c1C(C)=O	-	?	0	?	0[0.365 µM]
CC(C)(C)c1ccc(OCCC(=O)Nc2ccc(N3CCOCC3)cc2N2CCOCC2)cc1	-	16µM	0	16µM	-
CCN(CC)c1ccc2cc(-c3nc(-c4ccccc4)no3)c(=O)oc2c1	-	5.8µM	0	?	-
Cn1c(=O)c2c(nc(SCC(=O)Nc3ccccc3)n2Cc2ccccc2F)n(C)c1=O	-	?	0	?	-
COc1ccc(CCNC(=O)c2cc(C3CC3)nc3c2cnn3C(C)C)cc1	-	18µM	0	?	-
CCOC(=O)C1CCN(c2nc(N)c3c(N)nc(SCC(=O)O)cc3c2C#N)CC1	0	?	28µM	?	0
N#C/C(=C\c1ccc(OCc2ccccc2)cc1)C(=O)Nc1ccc(C(=O)O)cc1	0	0	45µM	0	0
CCc1nc(SCC(=O)NCc2ccc(F)cc2)c2c(=O)n(C)c(=O)n(C)c2n1	0	0	0	0	0
CCCn1c(SCC(=O)Nc2ccccc2Cl)nc(O)cc1=O	-	0	0	?	-
Nc1nc(NC(=O)C(Cl)(Cl)Cl)nn1-c1ccccc1	?	0	0	0	13µM
CCC(C)(c1ccc(C(=O)OC)s1)c1ccc(C(=O)OC)s1	?	0	0	0	0
COc1ccc(C2(Nc3cccc(C(=O)O)c3C)C(=O)c3ccccc3C2=O)cc1	-	0	0	0	-
CC1Cc2cc(S(=O)(=O)CCC(=O)NCc3ccco3)ccc2N1C(=O)C1CC1 (configuration not stated)	0	2.9µM	0	6.5µM	0
COc1ccc(C2C(=O)N(C3CCCCC3)CC(=O)N2Cc2ccco2)cc1 (configuration not stated)	-	?	0	0	0[0.365 µM]
Cn1nccc1-c1coc2c(C(=O)NCC3CCOCC3)cccc12	-	23.1µM	-	?	-
Cc1cc(C)n(-c2nnc(C)n2/N=C/c2ccccc2OCc2ccccc2Cl)n1	0	21µM	0	?	0
O=C(OCC(=O)N1CCCC1)c1ccccc1O	0	0	0[0.0935 µM]	0	0
COc1ccc(S(=O)(=O)Nc2ccc(S(=O)(=O)NCC3CCCO3)cc2)cc1 (configuration not stated)	0	0	0	0	0
O=[N+]([O-])c1cccc(/C=N/Nc2cc(Cl)nc(-c3ccccc3)n2)c1	0	21µM	0	?	0
CCOc1ccccc1NC(=O)C1CCCN(S(=O)(=O)c2cccc3nsnc23)C1 (configuration not stated)	0	?	0	?	0
SMILES	Gal4-VP16 FLuc	TDP1 cell noCPT	TDP1 block	DT40 TDP1 CPT	RORg inh
O=C(CCN1C(=O)COc2ccccc21)NCCC1=CCCCC1	0	?	0	0	0
CC1=C(C(=O)N2CCCCCC2)CC(CC(=O)NCCCN(C)C)C(=O)N1Cc1ccc(C(C)(C)C)cc1 (configuration not stated)	-	?	-	8.33µM	-
COc1ccc(NC(=O)CSC2=Nc3ccccc3C3=NC(CCC(=O)NCc4ccco4)C(=O)N23)cc1 (configuration not stated)	-	12µM	0	12µM	-
Cc1cccc(-c2noc(-c3ccc(N4CCCC4)c([N+](=O)[O-])c3)n2)c1	-	?	0	0	-
Cc1ccc(Cc2c(-c3cccc(Br)c3)nc3c(Cl)cc(C(F)(F)F)cn23)cc1	-	16.4µM	-	0	-
O=C(COc1ccccc1Cl)NC(=S)Nc1ccc(CN2CCOCC2)cc1	0	0	0	0	0
CCn1cc(CCC(=O)NCc2ccc(C)cc2)c2ccccc21	-	?	0	?	-
CSc1ccc(C(O)c2ncc(-c3cccc(F)c3)[nH]2)cc1 (configuration not stated)	-	?	-	15µM	-
Cc1ccc(N(C)C(=O)Cn2ncc3c([nH]c4ccccc43)c2=O)cc1C	-	?	0	11.6µM	-
CCN(C(=O)CSc1nnc(SC)s1)c1c(N)n(Cc2ccccc2)c(=O)[nH]c1=O	-	0	0	0	-
O=C(CC1N=C2c3ccccc3N=C(SCC(=O)Nc3ccc(F)cc3)N2C1=O)NCc1ccco1 (configuration not stated)	-	16µM	0	?	-
Cc1nn(Cc2ccc(C(=O)N3CCOCC3)o2)c(C)c1Br	0	?	0	0	0

Screens: PubChem BioAssay, National Center for Advancing Translational Sciences (NCATS)
